Test [1] can be described thus: Quantitative High-Throughput drug screen in 47 multiple myeloma cell lines against the NCATS MIPE library collection: XG1_PLB cell viability assay (AID 1919866). Also: nearly all actives have a fitted effect of over 35% in size. A digest of the protocol:
(§1)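 Viability after 48 h drug exposure was measured as ATP-dependent luminescence. Cells, 500 per well, sat at 37 °C under 5% CO2; DMSO wells set 100%, media-only wells 0%.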

Test [2] is described as follows: Quantitative High-Throughput drug screen in 47 multiple myeloma cell lines against the NCATS MIPE library collection: PE2_PLB cell viability assay (AID 1919869). Also: nearly all actives have a fitted effect of over 35% in size. In a few lines: as §1
Test [3] in a line: Quantitative High-Throughput drug screen in 47 multiple myeloma cell lines against the NCATS MIPE library collection: OPM2_DSMZ cell viability assay (AID 1919872). Also: nearly all actives have a fitted effect of over 30% in size. A digest of the protocol:
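Approved and investigational drugs from MIPE 4.0 were added by pin tool to 500 cells per well. After 48 hours at 37C, ATP-based CellTiter-Glo luminescence indicated remaining viability.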

Test [4] in a line: Quantitative High-Throughput drug screen in 47 multiple myeloma cell lines against the NCATS MIPE library collection: KMS11_JCRBsus cell viability assay (AID 1919873). Also: nearly all actives have a fitted effect of over 50% in size. A digest of the protocol:
as §1

Test [5] can be described thus: Quantitative High-Throughput drug screen in 47 multiple myeloma cell lines against the NCATS MIPE library collection: UTMC2_PLB cell viability assay (AID 1919868). Also: nearly all actives have a fitted effect of over 55% in size. A digest of the protocol: as §1
A short description of test [6]: Quantitative High-Throughput drug screen in 47 multiple myeloma cell lines against the NCATS MIPE library collection: RPMI8226_ATCC cell viability assay (AID 1919871). Also: nearly all actives have a fitted effect of over 30% in size. A digest of the protocol: as §1
The nature of test [7]: Quantitative High-Throughput drug screen in 47 multiple myeloma cell lines against the NCATS MIPE library collection: PCM6_Riken cell viability assay (AID 1919870). Also: nearly all actives have a fitted effect of over 30% in size. A digest of the protocol:
as §1

Test [8] in a line: Quantitative High-Throughput drug screen in 47 multiple myeloma cell lines against the NCATS MIPE library collection: VP6_DJ cell viability assay (AID 1919867). Also: nearly all actives have a fitted effect of over 40% in size. A digest of the protocol: as §1

Each structure is given as a SMILES string. Results filed as inconclusive are left out. Activity calls are given as the source filed them. Calls follow the shape of the dose curve; as a rule, active = well fitted cell-killing curve with a large enough effect; inconclusive = small, poorly fitted or top-dose-only effect, or effect the other way; inactive = no such curve, though single readings can be large or run the other way.
Potency is read from the fitted curve at half-maximal effect.

As for `c1cnc2cc3c(cc2n1)C1CNCC3C1`, the Potency entry in test [1], in test [2], in test [3] and in test [4] was “inactive” in each case.

For `Nc1nc(Cl)nc2c1ncn2[C@H]1C[C@H](O)[C@@H](CO)O1`, the Potency in test [5] is 2.35 µM (active); in test [2], 14.8 µM (active); in test [4], 5.26 µM (active). Also, in test [6], the Potency result is “inactive”.

In the case of `COC(=O)C1=C(C)NC(C)=C(C(=O)OC(C)C)C1c1cccc2nonc12` (centres undefined), the Potency was 11.8 µM (active) in test [1] and 20.9 µM (active) in test [2].

For the compound `CC1(C)CCC(C)(C)c2cc(NC(=O)c3ccc(C(=O)O)cc3)ccc21`, the Potency in test [1] is 3.72 µM (active); in test [2], 20.9 µM (active); in test [4], 4.18 µM (active). The Potency entry in test [3] is “inactive”.

As to `Oc1ccc(-c2nc(-c3ccc(F)cc3)c(-c3ccncc3)[nH]2)cc1`, the Potency in test [2] is 26.4 µM (active); in test [7], 20.9 µM (active). Moreover, in test [6], the Potency entry is “inactive”.

Turning to `O=c1oc2cc(O)ccc2s1`, the Potency entry in test [1], in test [5], in test [2] and in test [4] was “inactive” throughout.

As for `CN1C(C(=O)Nc2ccccn2)=C(O)c2sccc2S1(=O)=O`, the Potency entry in test [1], in test [2] and in test [6] was “inactive” throughout.

Take `CN(C)C(=O)[C@H](O)[C@H](Cc1ccccc1)NC(=O)c1cc2cc(Cl)ccc2[nH]1`: the Potency in test [5] was 3.32 µM (active); in test [2] it was 2.64 µM (active); in test [7], 8.33 µM (active); in test [3] it was 14.8 µM (active); in test [4] it was 16.6 µM (active).

`CCC[C@@H]1C[C@@H](C(=O)N[C@@H]([C@H]2O[C@H](SC)[C@H](O)[C@@H](O)[C@H]2O)[C@@H](C)O)N(C)C1`: the Potency result in test [1] and in test [3] was “inactive” throughout. Also, the Potency in test [5] is 0.0166 µM (active).

Turning to `Nc1cc(C(Cl)=C(Cl)Cl)c(S(N)(=O)=O)cc1S(N)(=O)=O`, the Potency entry in test [2], in test [6] and in test [3] was “inactive” throughout.

For `CC1(C)C(=O)N(CCN2CCC(C(=O)c3ccc(F)cc3)CC2)c2ccccc21`, the Potency in test [1] is 14.8 µM (active); in test [2], 23.5 µM (active). The Potency result in test [7] and in test [3] was “inactive” each time.

In the case of `CN1CCC(=C2c3ccccc3CCc3sccc32)CC1`, the results for the Potency in test [1] and in test [6] were 18.7 µM (active) and 16.6 µM (active), respectively. For the same compound, the Potency entry in test [2] is “inactive”.

For `CN(C)C(=O)COC(=O)Cc1ccc(OC(=O)c2ccc(N=C(N)N)cc2)cc1`, the Potency result in test [8], in test [6], in test [3] and in test [4] was “inactive” in each case. Also, the Potency in test [2] is 5.26 µM (active).

On to `Clc1ccc2c(N3CCN(CCCN4CCN(c5ccnc6cc(Cl)ccc56)CC4)CC3)ccnc2c1`, for which the Potency result in test [1], in test [5], in test [2], in test [3] and in test [4] was “inactive” throughout.

Consider `OC(CN1CCN(c2cccc(Cl)c2)CC1)C(c1ccccc1)c1ccccc1` (centres undefined), for which the Potency entry in test [2] was “inactive”.

As for `Cc1ccc(C)c(OCCCC(C)(C)C(=O)O)c1`, the Potency in test [1] is 16.6 µM (active); in test [7] it was 8.33 µM (active). The Potency result in test [6], in test [3] and in test [4] was “inactive” in each case.

With `Clc1ccc(C(Cn2ccnc2)OCc2ccsc2Cl)c(Cl)c1` (centres undefined), the Potency in test [1] was 23.5 µM (active); in test [7] it was 16.6 µM (active); in test [4] it was 13.2 µM (active).

With `O=c1c(O)c(-c2cc(O)c(O)c(O)c2)oc2cc(O)cc(O)c12`, the Potency entry in test [1], in test [5] and in test [7] was “inactive” throughout. Moreover, the Potency in test [3] is 26.4 µM (active).

Take `CC(C)c1nc(CN(C)C(=O)N[C@H](C(=O)N[C@@H](Cc2ccccc2)C[C@H](O)[C@H](Cc2ccccc2)NC(=O)OCc2cncs2)C(C)C)cs1`: the Potency result in test [1] and in test [7] was “inactive” in each case.

Consider `Cc1c(OCC(F)(F)F)ccnc1CS(=O)c1nc2ccccc2[nH]1` (centres undefined), for which, in test [6], the Potency result was “inactive”.

Consider `Cc1ccc(Nc2nccc(N(C)c3ccc4c(C)n(C)nc4c3)n2)cc1S(N)(=O)=O`, for which the Potency in test [1] was 9.35 µM (active); in test [2], 16.6 µM (active); in test [7] it was 4.69 µM (active); in test [6], 14.8 µM (active).

On to `CC(C)Oc1ccc2c(=O)c(-c3ccccc3)coc2c1`, for which the Potency entry in test [2], in test [7] and in test [4] was “inactive” each time.

Take `COc1c(O)cc2c(c1O)[C@@H]1O[C@H](CO)[C@@H](O)[C@H](O)[C@H]1OC2=O`: the Potency result in test [8], in test [2], in test [7], in test [6] and in test [4] was “inactive” each time.

For `O=C1c2ccccc2-c2n[nH]c3cccc1c23`, the Potency entry in test [4] was “inactive”.

On to `C[C@]12CCC(=O)C=C1CC[C@@H]1[C@H]2[C@@H](O)C[C@@]2(C)[C@H]1CC[C@]2(O)C(=O)CO`, for which the Potency was 14.8 µM (active) in test [8], 0.418 µM (active) in test [6] and 0.187 µM (active) in test [4]. For the same compound, the Potency entry in test [2] and in test [3] was “inactive” each time.

With `COc1cc(C(C)=O)ccc1OCCCN1CCC(c2noc3cc(F)ccc23)CC1`, the Potency in test [8] was 16.6 µM (active); in test [6] it was 13.2 µM (active).

As to `CN(C)CCCC1(c2ccc(F)cc2)OCc2cc(C#N)ccc21` (centres undefined), the Potency result in test [5], in test [2] and in test [3] was “inactive” in each case. Also, the Potency in test [6] was 18.7 µM (active).

Turning to `CCCOc1ccc2nc(NC(=O)OC)[nH]c2c1`, the Potency result in test [1] is “inactive”. The figures for the Potency in test [5], in test [2] and in test [3] were 0.0209 µM (active), 0.0469 µM (active) and 0.0105 µM (active), respectively.

For `NC(=O)Cc1cccc(C(=O)c2ccccc2)c1N`, the Potency entry in test [1], in test [7], in test [6] and in test [4] was “inactive” each time.

Turning to `CCCCC(CC)COC(=O)C(C#N)=C(c1ccccc1)c1ccccc1` (centres undefined), the Potency result in test [1], in test [2], in test [3] and in test [4] was “inactive” in each case.

As for `O=C1CCc2ccc(OCCCCN3CCN(c4cccc(Cl)c4Cl)CC3)cc2N1`, the Potency in test [1] is 23.5 µM (active). Besides, in test [3], the Potency result is “inactive”.

As to `C[C@@H](c1ncncc1F)[C@](O)(Cn1cncn1)c1ccc(F)cc1F`, the Potency result in test [2], in test [3] and in test [4] was “inactive” each time. The Potency in test [7] was 1.66 µM (active).

Consider `CCCCc1ccc2nc(NC(=O)OC)[nH]c2c1`, for which the Potency was 0.0047 µM (active) in test [8], 0.0418 µM (active) in test [2], 0.418 µM (active) in test [6] and 0.0033 µM (active) in test [4].

With `O=C(O)c1cccc(-c2noc(-c3ccccc3F)n2)c1`, the Potency result in test [1], in test [2], in test [6], in test [3] and in test [4] was “inactive” each time.

For the origin of these results see PubChem BioAssay (NCATS).
